Assay outcomes (PubChem)
A selection: hits, their analogues and other compounds. The true share with any hit is near 1.1%.
NCOA1 inh – inhibitors of human steroid receptor coactivator 1 (SRC1); Q15788; HEK293 GAL4-SRC1 luciferase reporter, luminescence; inhibition, % at 3.6 µM; actives 0.12% (n = 360,000); AID 588354;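 active means inhibition above the campaign mean plus 3 SD, with each screening campaign given its own cutoff, cut at about 60% in these data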;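 further: 0% = DMSO treated cells and 100% = gossypol at 36 µM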
GalR3 antagonist – blocks the human galanin receptor 3; actives 0.44% (n = 360,000); inhibition, % at 3 µM; HEK293 GalR3-CNG cAMP membrane potential fluorescence; galR3 body fused to GalR1 C-terminus; O60755;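 active means inhibition above the screen-wide average plus 3 SD, cut at about 13% in these data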;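 further: forskolin and galanin both at EC90 stimulate the cells; cAMP rise reported by CNG channel membrane potential dye signal; 0% = forskolin plus galanin with DMSO and 100% = forskolin alone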
Target sequence (O60755 1-299 limits assumed): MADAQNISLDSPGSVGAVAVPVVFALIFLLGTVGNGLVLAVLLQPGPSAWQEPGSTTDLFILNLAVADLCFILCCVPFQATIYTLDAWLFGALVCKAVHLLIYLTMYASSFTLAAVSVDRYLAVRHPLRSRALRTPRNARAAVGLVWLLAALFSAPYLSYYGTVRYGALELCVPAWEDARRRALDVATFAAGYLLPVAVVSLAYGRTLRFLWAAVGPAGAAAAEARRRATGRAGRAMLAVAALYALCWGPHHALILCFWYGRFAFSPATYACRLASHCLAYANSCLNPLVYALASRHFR
LRH-1 inv ag – inverse agonists of human LRH-1 (NR5A2); inhibition, % at 3.6 µM; HEK293T StAR-luciferase reporter, LRH-1 transfected, 24 h; AID 602396; actives 0.13% (n = 360,000); O00482;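 active means inhibition above the mean inhibition of all tested compounds plus 3 SD, cut at about 73% in these data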;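 further: 0% = DMSO wells and 100% = reporter-only cells lacking LRH-1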
NCOA2 inhibitor – human SRC2 (NCOA2) inhibition; actives 0.17% (n = 370,000); inhibition, % at 9 µM; Q15596; HEK293 GAL4-SRC2 luciferase reporter, luminescence;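 active means inhibition above the mean inhibition of all tested compounds plus 3 SD, set per campaign, cut at about 52% in these data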;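 further: 0% = DMSO treated cells and 100% = cells given Gossypol at 36 µM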
NR2F2 inh – blocks human COUP-TFII nuclear receptor; actives 0.7% (n = 370,000); inhibition, % at 8.6 µM; P24468; AID 686940; HEK293T NGFI-A luciferase reporter, luminescence;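 active means inhibition above a per-plate cutoff, mean inhibition of test wells between control levels plus 3 SD, cut at about 38% in these data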;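 further: cells cotransfected with COUP-TFII expression vector driving the NGFI-A reporter; 0% = median of COUP-TF2 test wells and 100% = reporter-only cells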
Target sequence (P24468 whole entry, looked up): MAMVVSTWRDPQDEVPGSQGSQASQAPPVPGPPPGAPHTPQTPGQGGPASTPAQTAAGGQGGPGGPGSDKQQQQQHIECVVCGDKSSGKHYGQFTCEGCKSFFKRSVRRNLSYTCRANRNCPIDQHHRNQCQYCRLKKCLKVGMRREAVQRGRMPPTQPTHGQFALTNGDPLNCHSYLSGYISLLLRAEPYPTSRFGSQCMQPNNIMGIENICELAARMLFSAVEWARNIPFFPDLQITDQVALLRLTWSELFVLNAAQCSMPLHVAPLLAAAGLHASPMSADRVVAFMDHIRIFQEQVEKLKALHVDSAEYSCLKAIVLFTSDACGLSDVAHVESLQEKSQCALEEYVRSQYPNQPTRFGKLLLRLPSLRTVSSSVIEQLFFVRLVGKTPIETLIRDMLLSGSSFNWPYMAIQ
SRC3 inh – inhibits human SRC3 coactivator | HEK293 GAL4-SRC3 luciferase reporter, luminescence | Q9Y6Q9 | inhibition, % at 3.6 µM | actives 0.17% (n = 360,000);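 active means inhibition above a per-campaign cutoff, the mean of all compounds plus 3 SD, cut at about 60% in these data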;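 further: 0% = DMSO-treated cells and 100% = gossypol-treated cells at 36 µM; higher means less SRC3-driven luciferase light from the GAL4 reporter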
GalR3 antag conf – confirmation of human galanin receptor 3 antagonists; shares compounds with GalR3 antagonist; HEK293 GalR3 CNG cAMP biosensor, membrane potential fluorescence; galR3 fused to GalR1 carboxy tail; challenged with forskolin and galanin at EC90; inhibition, % at 3 µM; actives 59% (n = 1,600); AID 652245;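 active means inhibition above the primary screen's cutoff, the mean inhibition of all screened compounds plus 3 SD, cut at about 13% in these data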;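 further: 0% = forskolin plus galanin and 100% = forskolin alone with DMSO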
CNG parental – counter-screen for GalR3 antagonists: nonspecific agonists in parental HEK-CNG cells. actives 10% (n = 1,600). HEK293-CNG parental cells, cAMP membrane potential fluorescence; normalised: DMSO wells 0%, forskolin wells 100%. activation, % at 3 µM. shares compounds with GalR3 antagonist. AID 652268; in the data active means activation above about 1.3%
* hit, by the source's call; nt = no result given.

SMILES | NCOA1 inh | GalR3 antagonist | LRH-1 inv ag | NCOA2 inhibitor | NR2F2 inh | SRC3 inh | GalR3 antag conf | CNG parental
Cc1ccsc1C1C(C#N)=C(N)Oc2n[nH]c(C)c21 (stereo not drawn) | -26 | 30* | 0 | 21 | -4 | 10 | -1 | 0
Cc1ccc(S(C)(=O)=NC(=O)NC(=O)c2c(F)cccc2Cl)cc1 (stereo not drawn) | -3 | 14* | 13 | -7 | 12 | -4 | 4 | 1
O=[N+]([O-])c1cc(S(=O)(=O)c2ccc(N3CCCCC3)c([N+](=O)[O-])c2)ccc1N1CCCCC1 | 9 | 27* | -9 | 7 | 23 | 0 | 0 | 2.2*
COc1ccc2[nH]c(O)c(N=NC(=N)N)c2c1 | 0 | 14* | 19 | -7 | -11 | -1 | 3 | 0
O=C(CN1C(=O)CCC1=O)Nc1cccc2c1C(=O)NC2=O | -18 | 21* | 10 | 2 | -14 | 3 | 15* | 0
COc1cc(C(Nc2ccc(S(=O)(=O)NCC3CCCO3)cc2)C(=O)NC(C)(C)C)cc(OC)c1OC (stereo not drawn) | -7 | 16* | 19 | 1 | -8 | 9 | 10 | 0
CCOC(=O)c1sc2ncnc(N3CCN(CC)CC3)c2c1C | 1 | -2 | -4 | -15 | -3 | 14 | nt | nt
COC(=O)[C@]12C[C@H](CC(=O)N3CCCCC3)C(=O)N(CCC3=CCCCC3)C1=C[C@H](COCc1ccccc1)O[C@@H]2C | nt | -7 | nt | -14 | 17 | nt | nt | nt
Cc1ccc(/C=C/C(=O)Nc2ccc(S(=O)(=O)Nc3ncccn3)cc2)cc1 | 3 | 13* | -22 | -12 | 6 | -16 | 6 | 0
COc1cc(/C=C(/C(=O)O)c2ccc(-c3ccccc3)cc2)cc(OC)c1OC | 1 | -9 | 0 | 14 | -1 | -2 | nt | nt
Cc1cc(C)c(C)c(S(=O)(=O)N2CCN(c3ncnc4ccccc34)CC2)c1C | 5 | -3 | -3 | -10 | 13 | -12 | nt | nt
Cc1cc(C(=O)Nc2cccc(/C=C/C(=O)O)c2)c(C)o1 | -17 | 46* | -5 | 19 | 8 | 4 | 88* | 0
Cc1cc(/C=C(\C#N)C(=O)NCc2ccco2)c(C)n1-c1ccc(C(=O)O)cc1 | 11 | nt | 10 | 12 | 11 | 14 | 8 | 0
CCCCOc1ccc([N+](=O)[O-])cc1C(=O)O | -6 | 17* | 8 | -1 | 21 | 12 | 2 | 0
O=C1[C@H](Cc2ccccc2)NCCCC[C@@H](c2ccc(Cl)cc2)N1Cc1ccccc1 | -3 | nt | 6 | 18 | 4 | -3 | 1 | 2.3*
O=C(CCCN1C(=O)/C(=C/c2cccs2)SC1=S)NNC(=O)c1ccncc1 | 2 | -1 | 18 | 13 | -18 | 10 | nt | nt
CCN(C(=O)CC(C)C)c1nnc(Cn2nnc3ccccc32)s1 | -4 | -5 | 0 | -19 | 29 | 0 | nt | nt
CC1CC(=O)NN=C1c1ccc(NCCO)c([N+](=O)[O-])c1 (stereo not drawn) | 3 | 64* | 1 | -25 | -8 | -39 | 71* | 0
CCN(CC)S(=O)(=O)c1ccc(O)c(C(=O)OCC(=O)NC23CC4CC(CC(C4)C2)C3)c1 | -8 | -6 | -3 | 1 | -13 | -8 | nt | nt
CC(Oc1ccc(Cl)cc1Cl)C(=O)Nc1cccc(O)c1 (stereo not drawn) | 17 | 14* | -17 | -7 | -17 | 15 | 15* | 0
CC(=O)Nc1cccc(OCC(O)Cn2c(C)nc3ccccc32)c1 (stereo not drawn) | 10 | -6 | 9 | 0 | 1 | 21 | nt | nt
C=CCn1c(COc2ccc(Cl)cc2)nnc1SCC(=O)c1c(N)n(C)c(=O)n(C)c1=O | -8 | 16* | -1 | 0 | 21 | 0 | 5 | 0
COc1ccc(CCN(C)C2CCCN(C(=O)c3sccc3C)C2)cc1OC (stereo not drawn) | 4 | -1 | 12 | 3 | -4 | 16 | nt | nt
COCCCn1c(-c2cccc(Cl)c2)nc2c1c(=O)[nH]c(=O)n2Cc1ccccc1 | 13 | -7 | 1 | -7 | -2 | 4 | nt | nt
CN=C1NC(=O)/C(=C\c2cc(C)n(-c3ccccc3F)c2C)S1 | nt | nt | nt | nt | -18 | nt | nt | nt
SMILES | NCOA1 inh | GalR3 antagonist | LRH-1 inv ag | NCOA2 inhibitor | NR2F2 inh | SRC3 inh | GalR3 antag conf | CNG parental
CNC12CCc3cc(OC)c(OC)c(c31)-c1cc3c(cc1C2)OCO3 (stereo not drawn) | nt | -1 | nt | -19 | 5 | nt | nt | nt
COc1ccccc1N(C)S(=O)(=O)c1ccc(C(=O)Nc2nnc(C)s2)cc1 | -5 | -3 | 10 | 6 | 17 | 12 | nt | nt
CCCn1nc(C(=O)NNC(=O)CCCOc2ccc(OC)cc2)c2ccccc2c1=O | -22 | 58* | 19 | 3 | -16 | 1 | 44* | 0
CC1CC(=O)NN=C1c1ccc(N)c([N+](=O)[O-])c1 (stereo not drawn) | -15 | 64* | -15 | -11 | -6 | -7 | 73* | 0
Nc1[nH]c(C(=O)c2ccccc2)c(-c2ccccc2)c1C(=O)NCCc1c[nH]c2ccccc12 | nt | -7 | nt | -11 | -13 | nt | nt | nt
CCCCC[C@H](O)/C=C/C1C(=O)C=C[C@H]1C/C=C\CCCC(=O)OC (stereo partly drawn) | -19 | 64* | 2 | -38 | -24 | -18 | 80* | 0
Cc1oc2c(C)c3oc(=O)c(CCC(=O)N4C[C@H]5C[C@@H](C4)c4cccc(=O)n4C5)c(C)c3cc2c1C | 3 | 15* | -5 | 1 | -40 | 18 | 7 | 0
O=C(N[C@H](C(=O)N1CCC[C@H]1C(=O)NCCc1ccccc1Cl)c1ccccc1)C1CCCC1 | nt | -3 | nt | 6 | 0 | nt | nt | nt
COCCCNC(=O)c1cc2cc(Br)ccc2oc1=O | -14 | 34* | -5 | -17 | 19 | 10 | 0 | 0
O=C(NCCO)[C@H](Cc1ccccc1)NC1(C(=O)NCCN2CCOCC2)CCCCC1 | nt | nt | nt | nt | -7 | nt | nt | nt
CCN(CC)S(=O)(=O)c1ccc(C)c(NC(=O)CNc2cccc(S(=O)(=O)N3CCCC3)c2)c1 | 8 | -2 | 10 | 0 | -4 | 3 | nt | nt
O=C(CSc1cc(Cl)ccc1Cl)NCC1CCCO1 (stereo not drawn) | 13 | -6 | 5 | 10 | -10 | 15 | nt | nt
O=C(CSc1nnc(-c2ccccc2)n1-c1ccc(Cl)cc1)c1ccccc1Br | nt | nt | nt | 1 | 20 | nt | nt | nt
O=c1[nH]c2cc(Cl)c([N+](=O)[O-])nc2[nH]1 | 6 | 24* | -4 | -20 | -2 | 15 | 24* | 0
COc1ccc(N2C(=O)CN(Cc3cc(OC)c(OC)c(OC)c3)C2=S)cc1 | -11 | 14* | -1 | -4 | 9 | 15 | 6 | -1
